In PubChem BioAssay (NCI):
About 83,000 compounds went through this panel and 20% of them were active in at least one assay; those are over-represented in the sample as a whole.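 A percent growth of 40 corresponds to 60% growth inhibition; 0 means no net growth; -100 means all cells died. Active threshold: below 10.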 Activity calls are given as the source filed them.

Legend:
Assay in all cases: NCI-60 one-dose screen, 48 h (100 = growth as untreated, 0 = no growth, -100 = all killed)
Settings in all cases: 10 µM unless noted
[1] = system: T-47D breast
[2] = system: BT-549 breast
[3] = system: MDA-MB-435 melanoma
[4] = system: SW-620 colon
[5] = system: MCF7 breast
[6] = system: HCT-116 colon
[7] = system: HCC-2998 colon
[8] = system: KM12 colon

Measured: growth

Cc1ccc2c(/C=C/C(=O)c3cc(CN4CCOCC4)c(O)c4nc(C)ccc34)cc(CN3CCOCC3)c(O)c2n1
inactive: [2] 12.8% | [7] 22.7%
active: [1] 9.26% | [3] -62.6% | [4] 1.06% | [5] 4.69% | [6] -22.9% | [8] -59.3%

COc1cc(/C=C/C(=O)c2cc(OC)c(OC)c(OC)c2)ccc1Oc1nc2c(c(=O)n(C)c(=O)n2C)n1C
active: [1] -16.1% | [2] -57.7% | [3] -44% | [4] -40% | [5] 0.476% | [6] -80.6% | [7] -85.9% | [8] -62.1%

O=C(Nc1cccnc1Nc1ccccc1)c1cn(Cc2cccc(Oc3ccccc3)c2)nn1
active: [3] -19.3%
inactive: [1] 71.3% | [2] 66.2% | [4] 42.4% | [5] 23.5% | [6] 33.1% | [7] 90.1% | [8] 35%

COc1cc(/C=C/c2cc(/C=C/c3ccc(O)c(OC)c3)n(C(=O)Nc3ccc(Cl)cc3)n2)ccc1O
active: [2] -14.4% | [3] 2.46% | [4] 9.56% | [5] 5.36% | [6] 4.61% | [7] 4.55% | [8] 3.53%
inactive: [1] 18.5%

COc1cc(-c2ccc[nH]2)[nH]c1/C=C1\N=C(C)C(CC(=O)OCC(C)(C)C)=C1C
active: [1] -58.7% | [2] -87.7% | [3] -81.9% | [4] -64.6% | [5] -74.1% | [6] -90.4% | [7] -81.4% | [8] -90%

C=CCN=c1sc(-c2ccc3ccccc3c2)cn1NC(=O)c1cc2ccc1CCc1ccc(cc1)CC2
inactive: [1] 20.8% | [2] 53.9% | [3] 67.5% | [4] 72.9% | [5] 35.9% | [6] 27.1% | [7] 89.1% | [8] 56.6%

Cc1cccc(N=Nc2cccc(C)c2)c1
inactive: [1] 110% | [2] 108% | [3] 100% | [4] 106% | [5] 97.5% | [6] 111% | [7] 112% | [8] 110%

N=C(N)c1ccc(OCCSCCOc2ccc(C(=N)N)cc2)cc1
inactive: [1] 50.5% | [2] 11.1% | [3] 79.9% | [4] 87.6% | [5] 58.1% | [6] 68.4% | [7] 79.7% | [8] 62.2%

Nc1ncnc2c1N=C(c1ccc(Cl)cc1)CC(c1cccc(Nc3ccnc4cc(Cl)ccc34)c1)N2 (configuration not stated)
inactive: [1] 85.9% | [2] 78.5% | [3] 58% | [4] 72.2% | [5] 19.5% | [6] 14.9% | [7] 70.4% | [8] 56.1%

COc1cc2c(c(OC)c1OC)C(=O)CC(c1cccc(C(=O)Nc3ccc(C#N)cc3)c1)O2 (configuration not stated)
active: [1] 9.48%
inactive: [2] 33% | [3] 63% | [4] 97.8% | [5] 48.7% | [6] 56.2% | [7] 98.2% | [8] 79.1%

CCCCCc1ccc(S(=O)(=O)Nc2ccc3nc(N)oc3c2)cc1
inactive: [1] 36.1% | [2] 61.9% | [3] 50.3% | [4] 76.8% | [5] 31.8% | [6] 43% | [7] 98.5% | [8] 64.1%

N=C(N)c1ccc(-c2ccc(-c3ccccc3)o2)o1
inactive: [1] 32.8% | [2] 64.6% | [5] 20.6% | [6] 19.4% | [7] 46.9% | [8] 16.6%
active: [3] -32.9% | [4] 1.14%

O=S(O)c1cc(Cl)cc(Cl)c1OCc1ccccc1
inactive: [1] 102% | [2] 107% | [3] 107% | [4] 107% | [5] 100% | [6] 96.2% | [7] 102% | [8] 105%

CCOC(=O)C1=C(CC(O)c2ccc(OC)cc2OC)NC(=O)NC1c1ccccc1 (configuration not stated)
inactive: [1] 110% | [2] 102% | [3] 99.4% | [4] 115% | [5] 120% | [6] 89.2% | [7] 90.6% | [8] 115%

N=C(N)c1ccc(-c2ccc(-c3cc(Cl)cc(Cl)c3)s2)s1
active: [1] -50% | [3] -69.7% | [4] -39.8% | [5] -64.2% | [6] -52.5% | [7] -59.9% | [8] -58.6%
inactive: [2] 87.8%

Oc1ccc(-c2nc3ccc4[nH]ncc4c3c3c2CCCC3)c(F)c1
inactive: [1] 33% | [2] 13.9% | [5] 26.8% | [7] 41.4% | [8] 20%
active: [3] -23.3% | [4] 8.41% | [6] 4.73%

CN(C)CCC(=O)C1CC1
inactive: [1] 97.6% | [2] 99.7% | [3] 105% | [4] 102% | [5] 108% | [6] 96.1% | [7] 103% | [8] 109%

Fc1cccc(-c2nc(-c3c[nH]c4ncccc34)cs2)c1
inactive: [1] 40.5% [100 µM] | [2] 65.6% [100 µM] | [3] 50.4% [100 µM] | [4] 56% [100 µM] | [5] 44.6% [100 µM] | [6] 33.8% [100 µM] | [7] 89% [100 µM] | [8] 56.6% [100 µM]

C=C(C)[C@@H]1CC[C@]2(COC3CCCCO3)CC[C@]3(C)[C@H](CC[C@@H]4[C@@]5(C)C=C(C=O)C(=O)C(C)(C)[C@@H]5CC[C@]43C)[C@@H]12 (some centres not stated)
active: [1] -48.9% | [2] -58.5% | [3] -56.4% | [4] -37.8% | [5] -58.4% | [6] -92.4% | [7] -59% | [8] -10.2%

Nc1nc2ccccc2c2c(=O)c3cc(Cl)ccc3sc12
inactive: [1] 45.3% | [2] 105% | [3] 101% | [4] 117% | [5] 27.2% | [6] 88.7% | [7] 97.5% | [8] 12.9%

O=C(O)c1cn(C2CC2)c2cc(N3CCN(C(=O)N/N=C/c4cccc5ccccc45)CC3)c(F)cc2c1=O
inactive: [1] 89.9% | [3] 104% | [4] 109% | [5] 98.2% | [6] 14.8% | [7] 107% | [8] 101%
active: [2] 6.18%

CCOC(=O)c1c(C)nc2c(c1N)C(=O)C(=O)N2Cc1ccc(OC)cc1
inactive: [1] 49.1% | [2] 80.5% | [3] 31% | [4] 41.9% | [5] 18.6% | [6] 25.1% | [7] 99.3% | [8] 25.7%

COc1ccc(-c2cc(C(=O)N3N=C(c4ccc(N)cc4)CC3c3ccc(Cl)cc3)c3cc(OC)ccc3n2)cc1 (configuration not stated)
inactive: [1] 66.7% | [2] 29.8% | [4] 35.5% | [5] 38.6% | [7] 83.3% | [8] 52.3%
active: [3] 9.88% | [6] 1.85%

Cc1ccc(C(=O)c2ccc(CC(=O)N/N=C/c3cccc(O)c3O)n2C)cc1
inactive: [1] 25.9% | [2] 45.8% | [3] 61.1% | [4] 34.3% | [5] 16.1% | [6] 30.8% | [7] 70.6% | [8] 44.2%

CCn1cc(C(=O)O)c(=O)c2cc(F)c(N3CCN(CC(=O)Nc4ccccc4)C(C)C3)c(F)c21 (configuration not stated)
inactive: [1] 95.4% | [2] 106% | [3] 97.1% | [4] 105% | [5] 92.7% | [6] 99.9% | [7] 99.9% | [8] 99.9%

Cc1cc(=O)n(C(=S)Nc2ccc(Cl)cc2)c2cc(O)ccc12
inactive: [1] 85.4% | [2] 119% | [3] 105% | [4] 110% | [5] 98.7% | [6] 96% | [7] 100% | [8] 102%

O=C(O)c1cn(C2CC2)c2cc(N3CCN(C(=O)N4CCOCC4)CC3)c(F)cc2c1=O
inactive: [1] 110% | [2] 95.7% | [3] 105% | [4] 112% | [5] 103% | [6] 110% | [7] 107% | [8] 104%

CCCCn1c(NC(C)=O)c(S(=O)(=O)c2ccccc2)c2nc3ccccc3nc21
inactive: [1] 79.9% | [2] 103% | [3] 106% | [4] 109% | [5] 98.4% | [6] 127% | [7] 113% | [8] 103%

CC(C)n1c2ccc(Br)cc2c2c3c(c4c5ccccc5ccc4c21)C(=O)NC3=O
inactive: [1] 63.3% | [2] 95.9% | [3] 92.4% | [4] 101% | [5] 86.2% | [6] 85.2% | [7] 103% | [8] 52.7%
